Molecules are shown by their SMILES. This is part of a sample that, as a whole, favours compounds with a hit. Of some 83,000 tested, about 20% had one in any assay.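 How to read the values: 0–100, growth inhibition (40 = 60% inhibited); 0, no net growth; -100 to 0, cell death (-40 = 40% of starting cells died; -100 = all dead).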 A number with no mark means an inactive call. Activity calls are given as the source filed them. How the source made its calls: active means growth percent below 10; inactive means the rest.

Among the test systems are SK-MEL-2 melanoma; EKVX NSCLC; SN12C renal; UO-31 renal; TK-10 renal; ACHN renal; CAKI-1 renal; A498 renal; CCRF-CEM leukemia; MOLT-4 leukemia; SR leukemia; RPMI-8226 leukemia; OVCAR-8 ovarian; OVCAR-5 ovarian; OVCAR-4 ovarian; SK-OV-3 ovarian; IGROV1 ovarian; OVCAR-3 ovarian; HS 578T breast; NCI/ADR-RES ovarian.
What all share (experiment): NCI-60 one-dose screen, 48 h (100 = growth as untreated, 0 = no growth, -100 = all killed)
Common to all, as to conditions: 10 µM unless noted

On to `COc1ccc(C2CC(c3cc(OC)c(OC)c(OC)c3)=NO2)cc1OCCCCOc1cc2c(cc1OC)C(=O)N1CCC[C@H]1C=N2` (stereo not given in full), for which the growth in the experiment with SK-MEL-2 melanoma is -35.2% (active); in the experiment with EKVX NSCLC it was 16.8%; in the experiment on SN12C renal, 32.2%; in the experiment with UO-31 renal it was 19.5%; with TK-10 renal, -13.6% (active); in the experiment on ACHN renal it was 0.735% (active). The growth in the experiment with CAKI-1 renal is 11.1%; with A498 renal it was -67.3% (active); in the experiment on CCRF-CEM leukemia, 69.3%; with MOLT-4 leukemia, 7.66% (active); in the experiment on SR leukemia, -18.1% (active); in the experiment with RPMI-8226 leukemia, 17.1%. Besides, the growth was 26.1% in the experiment on OVCAR-8 ovarian; 17.9% in the experiment on OVCAR-5 ovarian; 13.8% in the experiment with OVCAR-4 ovarian; 22% in the experiment with SK-OV-3 ovarian; -21.5% (active) with IGROV1 ovarian; 0.847% (active) with OVCAR-3 ovarian. Moreover, the growth is 0.334% (active) in the experiment with HS 578T breast and 19.8% in the experiment on NCI/ADR-RES ovarian.
With `COc1cc(C(=O)n2nc(N3CCOCC3)c3cc(-n4cccc4)ccc32)cc(OC)c1OC`, the growth in the experiment on SK-MEL-2 melanoma was 92.1%; in the experiment on EKVX NSCLC it was 60.6%; in the experiment with SN12C renal it was 69%; in the experiment with UO-31 renal, 32.9%; with TK-10 renal it was 88.4%; with ACHN renal, 49.8%. For the same compound, the growth in the experiment with CAKI-1 renal is 60.6%; with A498 renal, 0.812% (active); in the experiment on CCRF-CEM leukemia it was 36.4%; in the experiment on MOLT-4 leukemia it was 33.1%; with SR leukemia, 6.85% (active); in the experiment with RPMI-8226 leukemia, 42.6%. The growth with OVCAR-8 ovarian was 64%; in the experiment with OVCAR-5 ovarian, 98.3%; in the experiment on OVCAR-4 ovarian, 68.5%; with SK-OV-3 ovarian it was 72.5%; in the experiment on IGROV1 ovarian, 68%; in the experiment on OVCAR-3 ovarian, 87.3%. For the same compound, the growth in the experiment on HS 578T breast and with NCI/ADR-RES ovarian was 68.5% each time.
As for `COc1cc(/C=N/Nc2ccc(Br)cc2)cc(OC)c1OC`, the growth in the experiment on SK-MEL-2 melanoma is 73%; in the experiment on EKVX NSCLC, 63.9%; with SN12C renal it was 69.7%; with UO-31 renal, 35%; in the experiment on TK-10 renal it was 97.2%; in the experiment with ACHN renal it was 31.6%. The growth was 10.2% with CAKI-1 renal; 60% in the experiment on A498 renal; 31.1% in the experiment on CCRF-CEM leukemia; 44.1% in the experiment on MOLT-4 leukemia; 68.8% with SR leukemia; 58.4% in the experiment on RPMI-8226 leukemia. Also, the growth with OVCAR-8 ovarian was 54.8%; in the experiment on OVCAR-5 ovarian, 68.4%; with OVCAR-4 ovarian, 51%; in the experiment with SK-OV-3 ovarian, 85.2%; with IGROV1 ovarian, 57.3%; in the experiment on OVCAR-3 ovarian it was 63.3%. In addition, the growth was 80% in the experiment on HS 578T breast and 57.2% in the experiment on NCI/ADR-RES ovarian.
With `O=P(O)(O)OCC1OC(n2cnc3c(NCc4ccco4)ncnc32)C(O)C1O` (stereo not given), the growth in the experiment on SK-MEL-2 melanoma was 89.2%; in the experiment on EKVX NSCLC, 48.6%; in the experiment on SN12C renal, 12.1%; in the experiment with UO-31 renal it was -6.51% (active); in the experiment on TK-10 renal, 60.9%; in the experiment with ACHN renal, 4.1% (active). Also, the growth in the experiment on CAKI-1 renal is -42.3% (active); in the experiment with A498 renal, 7.68% (active); in the experiment on CCRF-CEM leukemia it was -31.5% (active); with MOLT-4 leukemia it was 16%; in the experiment on SR leukemia it was 27.1%; in the experiment on RPMI-8226 leukemia it was -23.6% (active). Also, the growth is 9.63% (active) in the experiment with OVCAR-8 ovarian; 45.3% in the experiment on OVCAR-5 ovarian; 15.7% with OVCAR-4 ovarian; 1.95% (active) in the experiment with SK-OV-3 ovarian; -36.4% (active) in the experiment on IGROV1 ovarian; -72% (active) in the experiment on OVCAR-3 ovarian. The figures for the growth in the experiment on HS 578T breast and with NCI/ADR-RES ovarian were 32.5% and 19.5%, respectively.
For `O=C(/C=C/c1ccccc1)c1ccc(Nc2nc(Nc3ccc(F)cc3)nc(Nc3ccc(Cl)cc3)n2)cc1`, the growth in the experiment on SK-MEL-2 melanoma was 92%; in the experiment with EKVX NSCLC, 79.2%; in the experiment on SN12C renal, 99.6%; with UO-31 renal, 82%; in the experiment on TK-10 renal, 106%; in the experiment on ACHN renal it was 93.1%. In addition, the growth with CAKI-1 renal was 87.4%; in the experiment with A498 renal it was 94.5%; with CCRF-CEM leukemia, 26.3%; with MOLT-4 leukemia, 83.6%; in the experiment with SR leukemia, 78.2%; with RPMI-8226 leukemia, -9.92% (active). In addition, the growth in the experiment on OVCAR-8 ovarian was 58.4%; in the experiment on OVCAR-5 ovarian it was 102%; with OVCAR-4 ovarian it was 90.8%; with SK-OV-3 ovarian, 103%; with IGROV1 ovarian, 90.8%; in the experiment on OVCAR-3 ovarian, 80.2%. For the same compound, the growth with HS 578T breast is 99.7%; in the experiment with NCI/ADR-RES ovarian it was 76.7%.
In the case of `Fc1ccc2[nH]cc(-c3nc(-c4c[nH]c5ccncc45)cs3)c2c1`, the growth with SK-MEL-2 melanoma is -49.9% (active); in the experiment with EKVX NSCLC it was -45.7% (active); with SN12C renal, -49.8% (active); in the experiment with UO-31 renal, -69.9% (active); with TK-10 renal it was -37.4% (active); in the experiment on ACHN renal, -78.2% (active). Also, the growth in the experiment with CAKI-1 renal was -17.4% (active); in the experiment on A498 renal it was 62.1%; in the experiment with CCRF-CEM leukemia, -19.2% (active); in the experiment with MOLT-4 leukemia, -32.6% (active); in the experiment with SR leukemia, -6.91% (active); with RPMI-8226 leukemia, -24.2% (active). The growth with OVCAR-8 ovarian is -41.5% (active); in the experiment with OVCAR-5 ovarian it was 24.3%; in the experiment on OVCAR-4 ovarian, -0.149% (active); with SK-OV-3 ovarian it was 63.1%; in the experiment on IGROV1 ovarian it was -43.2% (active); in the experiment on OVCAR-3 ovarian, -74.3% (active). Moreover, the growth in the experiment with HS 578T breast is -38.3% (active); with NCI/ADR-RES ovarian it was 16.9%.
As to `Cc1ccc(C(=O)c2ccc(CC(=O)N=Nc3c(O)[nH]c4ccc(Br)cc34)n2C)cc1`, the growth in the experiment on SK-MEL-2 melanoma is 91.3%; in the experiment with EKVX NSCLC, 74.3%; in the experiment on SN12C renal, 85.2%; in the experiment with UO-31 renal it was 64.7%; in the experiment with TK-10 renal, 131%; in the experiment on ACHN renal, 88.9%. The growth with CAKI-1 renal was 79.7%; with A498 renal it was 89.3%; in the experiment on CCRF-CEM leukemia, 95.4%; with MOLT-4 leukemia, 86%; in the experiment on SR leukemia it was 101%; in the experiment on RPMI-8226 leukemia it was 92.7%. In addition, the growth in the experiment on OVCAR-8 ovarian is 94.9%; in the experiment on OVCAR-5 ovarian, 91.7%; with OVCAR-4 ovarian it was 97.6%; with SK-OV-3 ovarian, 91.3%; in the experiment with IGROV1 ovarian, 77.5%; with OVCAR-3 ovarian, 105%. The figures for the growth with HS 578T breast and in the experiment on NCI/ADR-RES ovarian were 99.6% and 87.7%, respectively.
